High-throughput results as filed in PubChem.
p53ts 32C tox – cytotoxicity in p53ts cells at permissive temperature. Potency, µM (top dose mostly 46.1 µM), actives largely listed as cytotoxic. H1299-p53A138V at 32C, ATP luminescence viability, 24 h. 130,000 tested, 0.93% active; further: nearly all actives have a fitted effect of over 55% in size
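Viability by ATPlite luminescence after 24 h compound treatment (up to 46 uM) at the permissive 32C. Cells are H1299 carrying p53 A138V. Scale runs from DMSO basal to 100 uM tamoxifen as full kill; AC50 from Hill fits.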
p53ts 39C tox – p53ts cell cytotoxicity, nonpermissive temperature; H1299-p53A138V viability at 39C, ATP luminescence, 24 h; Potency, µM (doses to about 46.1 µM), hits mostly cytotoxic; 130,000 tested, 1.5% active; further: nearly all actives have a fitted effect of over 55% in size
Luciferase inh – blocks Photinus pyralis firefly luciferase activity | 72,000 tested, 2.2% active | Potency, µM (titrated, usually from 57.1 µM), usual class: inhibitors | AID 411 | purified firefly luciferase, luminescence, 8 min; further: nearly all actives have a fitted effect of over 40% in size
Target sequence (P08659 whole entry, looked up): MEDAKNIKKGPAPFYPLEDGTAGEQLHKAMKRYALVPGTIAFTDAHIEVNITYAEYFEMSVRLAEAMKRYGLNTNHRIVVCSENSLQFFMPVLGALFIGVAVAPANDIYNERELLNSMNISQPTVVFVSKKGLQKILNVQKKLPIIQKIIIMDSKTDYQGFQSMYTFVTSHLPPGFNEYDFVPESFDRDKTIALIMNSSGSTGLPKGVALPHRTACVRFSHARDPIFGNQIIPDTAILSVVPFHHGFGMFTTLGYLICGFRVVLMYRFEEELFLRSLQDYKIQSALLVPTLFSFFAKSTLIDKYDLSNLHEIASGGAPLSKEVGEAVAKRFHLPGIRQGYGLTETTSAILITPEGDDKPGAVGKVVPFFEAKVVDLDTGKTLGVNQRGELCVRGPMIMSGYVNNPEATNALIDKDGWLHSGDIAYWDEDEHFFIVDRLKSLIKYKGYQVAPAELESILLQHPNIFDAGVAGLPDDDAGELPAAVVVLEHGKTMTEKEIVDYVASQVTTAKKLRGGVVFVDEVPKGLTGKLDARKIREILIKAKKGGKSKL
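Firefly luciferase (PKLight detection mix) with 10 uM ATP in pH 7.2 imidazole buffer (KCl, MgCl2, Tween 20, BSA). Compounds tested across a concentration series (qHTS). Luminescence read after 8 min at ambient temperature.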
Large screens that a line does not name were inactive. A selection: hits, their analogues and other compounds. The true share with any hit is near 2.6%. The call rests on the fitted dose curve; in most records, active means well fitted curve in the direction sought with a large enough effect; inconclusive means small, poorly fitted or top-dose-only effect, or another doubt; inactive means no such curve, though single readings can be large; an effect the other way counts as inactive or inconclusive.

CCN1CCN(Cc2c(O)ccc3oc(C)c(C(=O)Nc4ccc(OC)c(Cl)c4)c23)CC1	none (no result: Luciferase inh)
c1coc(CNc2nc(-c3ccncc3)cs2)c1	none
CCOC(=O)c1ccc(N2C(=O)c3n[nH]c(-c4cccs4)c3C2c2ccc(CC)cc2)cc1 (centres undefined)	p53ts 32C tox inconclusive, p53ts 39C tox 10µM (no result: Luciferase inh)
COc1cccc(NC(=O)CSc2nnc(-c3ccc(C)cc3)o2)c1	p53ts 39C tox inconclusive
CN1CC[C@H](CN2c3ccccc3Sc3ccccc32)C1	none
Cc1ccc(CN2CCC(CNC(=O)c3cc4ccc5cccnc5c4[nH]3)CC2)cc1	p53ts 32C tox inconclusive, p53ts 39C tox 12.6µM (no result: Luciferase inh)
O=C(Nc1ccc2c(c1)OCO2)c1cccc(F)c1	p53ts 32C tox inconclusive, Luciferase inh inconclusive
Nc1nc(-c2nc3ccccc3[nH]2)cs1	p53ts 32C tox 16µM, p53ts 39C tox 13µM, Luciferase inh 13µM
CCOc1ccccc1-c1noc(CCCC(=O)Nc2cccc(C(F)(F)F)c2)n1	none (no result: Luciferase inh)
COc1cccc(-c2cc(=O)c3ccccc3o2)c1N	p53ts 32C tox 7.9µM, p53ts 39C tox 5µM, Luciferase inh 13µM
COc1ccc(/C=N\n2nnc3ccccc32)cc1	p53ts 32C tox 13µM, p53ts 39C tox 10µM, Luciferase inh 3.2µM
CCOC(=O)c1c(NC(=O)c2cc3ccccc3c(=O)o2)sc2c1CCCC2	none (no result: Luciferase inh)
CCOc1ccc(NC(=O)Cn2nc(SC)c(S(=O)(=O)c3ccccc3)c2N)cc1	none (no result: Luciferase inh)
CCCCCCOc1ccc(-c2nc3ccc(Br)cc3c(=O)o2)cc1	none (no result: Luciferase inh)
COc1ccc2nc(NC(=O)c3cc(=O)c4ccccc4o3)sc2c1	p53ts 32C tox inconclusive, p53ts 39C tox 10µM (no result: Luciferase inh)
COc1cccc(NC(CNS(=O)(=O)c2ccc(Cl)cc2)c2ccccc2)c1 (centres undefined)	p53ts 32C tox inconclusive, p53ts 39C tox 12.6µM (no result: Luciferase inh)
Cc1cc2nc(-c3cccc(NC(=O)c4ccc(Br)o4)c3C)oc2cc1C	p53ts 32C tox inconclusive, p53ts 39C tox inconclusive, Luciferase inh 7.9µM
C=CC1=C(C)C2=NC1=CC1=NC(=CC3=NC(=CC4=NC(=C2)C(C)=C4CCC(=O)O)C(CCC(=O)O)=C3C)C(C=C)=C1C.[Zn]	none
COc1cccc(Cn2c(C3CC3)nc3ccc(NC(=O)c4ccco4)cc3c2=O)c1	none
Cc1csc(NC(=O)Nc2cccc(Cl)c2)n1	Luciferase inh 7.9µM
O=C(Nc1nc2c(s1)CCCC2)c1ccc(Br)s1	none (no result: Luciferase inh)
CCOc1ccc(-c2nc(-c3ccccc3C)no2)cc1	p53ts 32C tox inconclusive, p53ts 39C tox inconclusive, Luciferase inh 2µM
c1cc2c(cc1C1CCCCC1)c1c3n2CCN[C@H]3CCC1	p53ts 32C tox 25µM, p53ts 39C tox 10µM
OCc1cc(C(O)CNCCCCCCOCCCCc2ccccc2)ccc1O (centres undefined)	p53ts 32C tox inconclusive, p53ts 39C tox 13µM (no result: Luciferase inh)
O=C(O)/C=C\c1ccc(Cn2ccnc2)cc1	none
CC(C)(C)c1ccc(C(=O)Nc2nnc3n2CCS3)cc1	p53ts 32C tox inconclusive, p53ts 39C tox 13µM (no result: Luciferase inh)
CN(C)S(=O)(=O)c1ccc2nc(NC(=O)c3cccnc3)sc2c1	p53ts 32C tox 15.8µM, p53ts 39C tox inconclusive, Luciferase inh 12.6µM
Cn1c(SCC(=O)N2CCCc3ccccc32)ncc(C(=O)Nc2ccccc2)c1=O	none (no result: Luciferase inh)
COc1ccc(C(=O)c2c(N)c(-c3nc(-c4ccccc4)cs3)c3ccccn23)cc1	none (no result: Luciferase inh)
COc1cccc(N2CCN(C(=O)CCCn3c(=O)[nH]c4ccc(Br)cc4c3=O)CC2)c1	p53ts 32C tox 12.6µM (no result: Luciferase inh)
COC(=O)c1ccc(NC(=O)c2c(NCc3ccc(OC)c(OC)c3)sc3c2CCCC3)cc1	none (no result: Luciferase inh)
CC1=C(\C=C/C(C)=C/C=C\C(C)=C\C(=O)O)C(C)(C)CCC1	none
Cc1cccc(Cc2c(C)nc3nc(SCC(=O)NC4CCCCC4)nn3c2C)c1	none (no result: Luciferase inh)
COc1ncc2nc(-c3ccc(F)cc3)c(=O)n(C[C@H]3CCCO3)c2n1	none
COc1cccc2oc(-c3ccc(O)cc3)cc(=O)c12	p53ts 32C tox 6.3µM, p53ts 39C tox 7.9µM, Luciferase inh inconclusive
Cc1cc(C)cc(NS(=O)(=O)c2ccc(-c3cc(C)no3)cc2)c1	none (no result: Luciferase inh)
Cc1noc(C)c1C(=O)Nc1cccnc1	none
O=C(c1cccc(F)c1)N1CCC(c2c[nH]c3ccccc23)(c2c[nH]c3ccccc23)CC1	p53ts 39C tox inconclusive (no result: Luciferase inh)
CCC(=O)Nc1cc(C)c(NC(=O)c2ccco2)cn1	none
Cc1cc(C)cc(NC(=O)CSc2oc(-c3cccs3)nc2S(=O)(=O)c2ccc(Br)cc2)c1	none (no result: Luciferase inh)
Cc1ccc(Cl)cc1N1CCN(C(=O)CCCn2c(=O)[nH]c3ccc(Br)cc3c2=O)CC1	none (no result: Luciferase inh)
Cc1ccc(CNc2ccc(N3CCOCC3)cc2)s1	p53ts 39C tox inconclusive, Luciferase inh 13µM
CCCCOC(=O)c1c(C)oc2c1cc(NS(=O)(=O)c1cc(OC)ccc1OC)c1ccccc12	none (no result: Luciferase inh)
COc1ccc(C2c3c(-c4ccccc4O)n[nH]c3C(=O)N2CCc2ccc(OC)c(OC)c2)cc1 (centres undefined)	none
COc1ccccc1N=c1oc2cc(O)ccc2cc1C(=O)NCC1CCCO1 (centres undefined)	none
O=c1cnc2cncnc2n1Cc1ccc(F)cc1	none
CSc1ccc2c(c1)N(CCC1CCCCN1C)c1ccccc1S2 (centres undefined)	p53ts 39C tox 13µM (no result: p53ts 32C tox)
Cn1c(=O)c2c(-c3ccccc3)n3c(c2n(C)c1=O)C(c1cccc([N+](=O)[O-])c1)Nc1ccccc1-3 (centres undefined)	none (no result: Luciferase inh)
Cc1cc(C)cc(N(CC(=O)O)S(=O)(=O)c2cccnc2)c1	none
CSc1cccc(NC(=O)CN2C(=O)COc3ccc(S(=O)(=O)N4CCC(C)CC4)cc32)c1	none (no result: Luciferase inh)
CCCOc1ccc(-c2nnc(N)s2)cc1	Luciferase inh 12.6µM (no result: p53ts 32C tox, p53ts 39C tox)
COc1ccc(C(=O)Oc2cc(OC)cc(OC)c2C(C)=O)cc1	none (no result: Luciferase inh)
Cc1occc1C(=O)Nc1ccc2c(c1)CCC2	p53ts 32C tox inconclusive, p53ts 39C tox inconclusive, Luciferase inh 25µM
Clc1cccc(-c2nnc(-c3ccccc3)o2)c1	p53ts 32C tox 10µM, p53ts 39C tox 13µM, Luciferase inh 5µM
COc1ccccc1-c1noc(CCCC(=O)Nc2cc(C)ccc2C)n1	none (no result: Luciferase inh)
O=C(CC1N=C2c3ccccc3N=C(SCc3cccc(Cl)c3)N2C1=O)NC1CCCCC1 (centres undefined)	none (no result: Luciferase inh)
CCOc1ccccc1NC(=O)N1CCC2(CC1)Oc1ccccc1C(=O)N2Cc1ccccc1F	none (no result: Luciferase inh)
Cn1c(-c2ccc3c(c2)OCO3)cnc1N	none
COc1ccc2c(c1)CC(NC(=O)Nc1ccc(NC(C)=O)cc1)CO2 (centres undefined)	none (no result: Luciferase inh)
CCOC(=O)c1c(C)[nH]c(C)c1S(=O)(=O)N1CCCC(C(=O)Nc2cccc(CC)c2)C1 (centres undefined)	none (no result: Luciferase inh)
Cc1ccc(CCNC(=O)CCSCc2ccccc2F)cc1	none (no result: Luciferase inh)
COC(=O)C/C=C\[C@@H](C)[C@@H](/C=N\OC[C@@H](O)[C@H]1O[C@H]2OC(C)(C)O[C@H]2[C@@H]1O)OC	none
CCc1ccc(Nc2nnc(-n3nc(C)cc3C)c3ccccc23)cc1	none (no result: Luciferase inh)
COCC(=O)Nc1ccc(N(C)C)cc1	none
CN(Cc1ccccc1)C(=O)c1cc(-c2cccc(Cl)c2)on1	none (no result: Luciferase inh)
Cc1ccc(S(=O)(=O)NCc2cn3c(C)csc3n2)cc1	none
Cc1cc(C(=O)Nc2cccc(C(=O)O)c2)oc1C	p53ts 32C tox inconclusive, p53ts 39C tox inconclusive, Luciferase inh 15.8µM
CCOC(=O)C1=C(CN2CCN(c3ccccc3F)CC2)NC(=O)NC1c1ccc(OC)cc1 (centres undefined)	none (no result: p53ts 39C tox, Luciferase inh)
Clc1ccc2oc(-c3ccccn3)nc2c1	p53ts 32C tox inconclusive, p53ts 39C tox inconclusive, Luciferase inh 16µM
COc1ccc(C)cc1NC(=O)c1cc(S(=O)(=O)N2CCCCC2)c[nH]1	none (no result: Luciferase inh)
CCCCOC(=O)Nc1ccc(N2CCOCC2)cc1	none
O=S1(=O)C=C(Sc2nc3ccccc3s2)c2ccccc21	p53ts 32C tox 13µM, p53ts 39C tox inconclusive, Luciferase inh 13µM
